In PubChem BioAssay (NCI):
This is part of a sample that, as a whole, favours compounds with a hit. Of some 83,000 tested, about 20% had one in any assay.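 Single-dose data. Exposure time 48 hours. Values below 10 considered active.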 Unmarked numbers belong to inactive results. The source made the active and inactive calls.

System: HCT-15 colon
Test: NCI-60 one-dose screen, 48 h (100 = growth as untreated, 0 = no growth, -100 = all killed)
Details: 10 µM unless noted

SMILES	growth
COc1ccccc1/C=C/C1=C(C)CCC(c2ccccc2OC)C1C (stereo not given)	9.57% (active)
COc1cc(OCc2cccc(-c3ccc4c(c3)OCCO4)c2C)cc(OC)c1C=O	60.1%
COc1ccccc1-c1nc2ccc3[nH]ncc3c2c2c1CCCC2	88.6%
CC(=O)OCCOc1cc(Cl)c(Cl)cc1Cl	104%
CC1(C)CC(=O)C2=C(C1)OC(C(=O)c1ccccc1)C2c1cccc(Oc2ccccc2)c1 (stereo not given)	45.6%
CC1OC(C(=O)N2CCN(CCO)CC2)CC1COC1CCCCC1 (stereo not given)	102% [50 µM]
COc1ccccc1NC(=O)n1c(=O)cc(C)c2ccc(O)cc21	104%
COc1ccc2c(c1)C(c1c[nH]c3ccccc13)(c1c[nH]c3ccccc13)CCO2	41.8%
CC(C)(C)n1cc(-c2ccnc(NCCNS(=O)(=O)c3cccc4ccccc34)c2)c(-c2cccc(O)c2)n1	20.9%
COc1cc(C2=Nc3c(N)nc(N)nc3NC(c3cccc(Nc4ccnc5cc(C(F)(F)F)ccc45)c3)C2)cc(OC)c1OC (stereo not given)	58%
Nc1nc(=O)n([C@H]2CC=C(CO)O2)cc1F	101%
CS(=O)(=O)c1ccc(/C(=N/NC(N)=S)c2ccc(F)cc2)cc1	98.4%
O=c1n(C2OC(CO)C(O)C2O)ccc2nccn12 (stereo not given)	105%
Cc1c(N2CCCCC2)[nH]c2ccccc12	131%
O=C1CCc2c(sc3[nH]c(=S)n(-c4cc(C(F)(F)F)cc(C(F)(F)F)c4)c(=O)c23)C1	-42.9% (active)
Nc1nc(N)c2c(n1)NC(c1ccc3c(c1)OCO3)CC(c1cccc(Nc3ccncc3)c1)=N2 (stereo not given)	98.4%
CCCCCCCC/C=C\CCCCCCCCOc1ccc(CC(=O)NCC[N+]2(C)CCCC2)cc1	84.8%
Cn1cc(-c2csc(-c3cn(CCO)c4ccc(F)cc34)n2)c2cccnc21	41.5%
CCOC(=O)C1=CCC(n2cc(F)c(=O)[nH]c2=O)O1 (stereo not given)	104%
CC1(C)CC[C@]2(CO)CC[C@]3(C)C(=CC[C@@H]4[C@@]5(C)CCNCC(C)(C)[C@@H]5CC[C@]43C)[C@@H]2C1	5.97% (active)

SMILES	growth
O=C(CN1C(=O)NC2NC(=O)NC21)N/N=C/c1cccc([N+](=O)[O-])c1 (stereo not given)	100%
[2H]C([2H])([2H])Oc1ccc(/C=C/C(=O)/C=C(O)/C=C/c2ccc(OC([2H])([2H])[2H])c(OC([2H])([2H])[2H])c2)cc1OC([2H])([2H])[2H]	14.3%
Cc1nn(C)c2ncnc(Nc3ccccc3Br)c12	101%
COc1cc(NC(=O)c2cncnc2Nc2ccc3c(ccn3Cc3cccc(F)c3)c2)cc(OC)c1	33.7%
C=C1CC[C@@H]2[C@](C)(COC(C)=O)[C@H](OC(C)=O)CC[C@@]2(C)[C@@H]1CC(Nc1ccc(S(=O)(=O)Nc2nccc(C)n2)cc1)C1=CCOC1=O (stereo not given in full)	-42% (active)
Cc1nc2c(c(-c3ccccc3)n1)Cc1c(ccc3ccccc13)O2	107%
CCCc1cc(CCC)n2nc(N)nc2n1	107%
Clc1ccc(C2=Nn3c(nnc3-c3cc(Cl)cc(Cl)c3Cl)SC2)cc1	32.3%
CCN(CC)CCN1C(=O)c2c(c(C)c3c(oc4cc(OC)ccc43)c2C)C1=O	101%
O=C1c2cccnc2C(=O)c2c1c(C(=O)OCCCN1CCOCC1)c1ccccn21	-42.2% (active)
CCCCN(CCC#N)C(N)=O	101%
O=C(OCC(O)(CO)C(=O)NC12CC3CC(CC(C3)C1)C2)c1ccc(Cl)cc1 (stereo not given)	104%
CC1(C)C2=C(C(=O)N1Cc1ccccc1)C(c1ccco1)N(C(=O)C1CCC1)CCN2 (stereo not given)	109%
CN1CC(c2ccccc2)C(C(=O)c2ccc(Br)cc2)C12C(=O)Nc1ccccc12 (stereo not given)	95.7%
Nc1ncc(-c2ccc3ncnc(N4CCc5cc(F)c(Cl)cc54)c3c2)cn1	44.2%
CCCCCN(CCCCC)CC(O)c1c(Cl)ccc2ccccc12 (stereo not given)	55.8%
CNC(=O)c1cc(Oc2ccc3nc(NC(=O)NC(C)C)sc3c2)ccn1	55.9%
Nc1ccc(Cl)c2c(=O)c3ccccc3[nH]c12	83.1%
CNC(=O)c1cc(Oc2cccc3nc(NC(=O)Nc4ccc(F)cc4F)ccc23)ccn1	18.1%
N#Cc1c(-c2ccc(F)cc2)cc(-c2cccc(Cl)c2)[nH]c1=O	58.1%
